Results from the supplement of paper PMC6555819.

Columns and labels:
Test in all cases: PBM binding z-score (relative to random genomic background probes); higher = stronger binding; sequences stand for … in GC…GCGATTGACAGCGTAGAATGAAGG
[1] = test system: RARb homodimer (NR concentration 270 nM)
How it was run: (§1)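 Binding z-scores take random background probes as their reference. They come from custom Agilent 4×180K protein-binding microarrays incubated 1 h with ligand-free nuclear receptor dimers, with antibodies against each partner (one per run) detecting binding. Scanned fluorescence was regression-normalized.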

[2] = test system: RARg:RXRa (NR concentration 270 nM, RXRa partner concentration 90 nM)
How it was run: as §1

[3] = test system: RARg homodimer (NR concentration 270 nM)
How it was run: as §1

[4] = test system: RXRa DBDmut IVT, anti-RXR (DBD mutation: RXRa K156A/R161A, NR concentration 90 nM)
How it was run: as §1

[5] = test system: RXRa homodimer (NR concentration 180 nM)
How it was run: as §1

[6] = test system: THRa:RXRa (NR concentration 90 nM, RXRa partner concentration 90 nM)
How it was run: as §1

[7] = test system: THRa homodimer (NR concentration 90 nM)
How it was run: as §1

[8] = test system: VDR:RXRa (NR concentration 270 nM, RXRa partner concentration 90 nM)
How it was run: as §1

[9] = test system: VDR homodimer (NR concentration 270 nM)
How it was run: as §1

Row | Sequence | PBM binding z-score [1] | PBM binding z-score [2] | PBM binding z-score [3] | PBM binding z-score [4] | PBM binding z-score [5] | PBM binding z-score [6] | PBM binding z-score [7] | PBM binding z-score [8] | PBM binding z-score [9]
1 | CAAAGTAGGTCACAGAGGTCAAAGTCCGTGCGTA | 5.68 | 7.42 | 8.01 | 3.36 | 8.08 | 4.51 | 2.42 | 7.99 | 6.6
2 | TCGAGTAGATTACCAATGGGGCATTCAGCTTTCT | -0.458 | -0.531 | -0.494 | 0.278 | -0.304 | -0.599 | -0.825 | -0.414 | -0.571
3 | CTACCAAGGTGAACAAGGTCTTTGATTACTATTC | 1.24 | 0.878 | 0.946 | 0.886 | 0.789 | 2.52 | 1.42 | 3.6 | 0.414
4 | CCGACTGGAGCAGAAAGGTTACCATACCATCCGG | 2.03 | 1.32 | 0.946 | -0.179 | 1.8 | 0.977 | -0.2 | 0.564 | 0.282
5 | CAAATTAGGTCAAGGTCAAAGTCGGTTTGTGCCA | 5.11 | 6.43 | 7 | 3.32 | 6.65 | 4.42 | 4.59 | 5.33 | 4.95
6 | ATCTCTAGGTAAAGATACTTCAGTGAATGCAAAT | -0.416 | 0.491 | 0.669 | -0.0244 | 0.385 | 0.398 | 0.038 | 0.244 | 0.371
7 | CCGACTGAGGCAAAGGTTACCATACTCAGTACGA | 1.76 | 1.73 | 1.29 | 0.393 | 2.61 | 1.54 | 0.023 | 1.07 | -0.216
8 | CCTTACGGGGCAAGGTTATAGCACGGGTGGTACG | 0.994 | 1.01 | 1.11 | -1.2 | 1.08 | 0.828 | -0.345 | 0.0431 | 0.2
9 | TCTCGGAGGACACGAAGGTCAGAGGTTTCCAGAG | 4.01 | 3.24 | 3.9 | 0.797 | 2.29 | 3.07 | 1.17 | 2.59 | 1.73
10 | ATCTCTAGGTAAAAGTTCAGTGTATCCCGAGGAT | 2.33 | 1.84 | 2.05 | 1.12 | 1.49 | 1.43 | 0.678 | 1.56 | 2.3
11 | TCATATAGCTAAACAGGTGAAAGTCCGTAAGTTA | 0.282 | 0.0319 | -0.0908 | 0.797 | 0.266 | 0.318 | -0.358 | 0.43 | 0.105
12 | AGTCAAAGTTCACTAGGTAACCTAAGATTCAGCT | 3.75 | 5.2 | 5.66 | 4.32 | 4.04 | 2.46 | 0.759 | 4.04 | 4.29
13 | ATATGTAGGTTATCGGGTCATTAAGTTTGCGCAT | 3.05 | 3.13 | 2.3 | 1.7 | 3.23 | 3.25 | 2.55 | 6.04 | 4.46
14 | TCAAGCAGGCCAGAGGGTCACTCAAGAGGTACGG | 2.73 | 2.61 | 2.21 | 0.592 | 2.67 | 1.68 | -0.21 | 1.52 | 0.557
15 | TCAAGTTGGTCACGGAGGTCACACACGACGGGTA | 4.54 | 4.9 | 4.56 | 1.53 | 4.68 | 3.72 | 2.55 | 5.67 | 3.44
16 | TTACCAAGGTGAGCTGAGGTCGTGGATCCAACTC | 1.97 | 1.47 | 0.791 | -0.207 | 1.82 | 4.83 | 2.55 | 3.37 | 0.927
17 | TATAGCAGGCCAGAGGGTCACTCAAGAGGTACGG | 2.58 | 2.61 | 2.09 | -1 | 2.67 | 1.76 | -0.288 | 1.58 | 0.651
18 | CCGACTTGGGCAGAAAGGTTACCATACCATCCGG | 1.52 | 0.806 | 0.702 | -0.476 | 1.3 | 0.651 | -0.379 | 0.0426 | -0.411
19 | ATTGAAAGGTCGACGAGGTGAGTATACACCGTTT | 3.13 | 4.19 | 4.05 | 1.2 | 4.31 | 3.89 | 1.14 | 5.31 | 1.58
20 | ACTATTAGTTGAGACGTGGGCAACCGATAGGTTG | -0.524 | -0.179 | 0.239 | -0.00277 | -0.275 | -0.642 | -1.02 | -0.5 | -0.369
21 | CCTGCAAGGTCAATGGTCAGCTAAAGCAGCTCGC | 3.65 | 5.83 | 5.9 | 3.75 | 5.35 | 3.77 | 1.8 | 3.76 | 2.45
22 | CCTCGGAGGACAGAAGGTCAGAGCCGTCCGCTTT | 3.64 | 3.4 | 3.1 | 0.361 | 2 | 2.33 | 0.0553 | 0.934 | -0.0393
23 | CGTCAAAGTTCAAGGTAGCGTAACAGAAAGCAGC | 3.9 | 5.41 | 6.34 | 4.38 | 4.84 | 2.19 | 0.191 | 3.68 | 3.11
24 | GGAACGAGGACAAGTTGATAGCAGAGTTTGATGG | 0.51 | 0.796 | 1.26 | 1.62 | 0.0511 | 2.53 | 1.58 | 0.0641 | 0.892

Row | Sequence | PBM binding z-score [1] | PBM binding z-score [2] | PBM binding z-score [3] | PBM binding z-score [4] | PBM binding z-score [5] | PBM binding z-score [6] | PBM binding z-score [7] | PBM binding z-score [8] | PBM binding z-score [9]
25 | CAGACTAGGTCAAGAGGTCAAAGTCCGCTTCCCG | 5.34 | 8 | 7.45 | 2.6 | 7.71 | 4.23 | 2.26 | 5.97 | 3.84
26 | CGAACTCGGTCAAGGACAGTGAATCTCCGCACGC | 1.7 | 1.95 | 2.98 | 0.656 | 0.345 | 2.15 | 1.37 | 0.0619 | 0.261
27 | AGCACGAGGGCAATGAGTTGATAGCACGGGTGGC | 0.927 | 1.16 | 1.72 | 2.14 | 0.851 | 0.817 | -0.487 | 5.06 | 3.16
28 | TAGCCTAGGTCATGCGGGGCAGTATAGTGTCGGC | 3.26 | 4.01 | 4.41 | 0.368 | 3.22 | 3.56 | 1.08 | 4.22 | 1.5
29 | AGTCGAAGTTCAGGACGAGGTAACGTAAAGCACG | 1.36 | 2.55 | 1.89 | 1.42 | 1.28 | 3.25 | 1.62 | 1.15 | 0.996
30 | CGAACTAGGTGAGAACAGGACAGTGAAGGATGAT | 0.34 | 0.567 | 0.579 | 0.0565 | 0.458 | 1.21 | 0.0768 | -0.123 | 0.286
31 | CCTACTGAGCCAAAAAGGTCATTGATGCCGATAA | 4.22 | 4.3 | 4.1 | 1.49 | 5.03 | 2.86 | 1.05 | 4.58 | 2.73
32 | TCTCGGAGGACACGAAGGGCAGAGCTTTCCAGAG | 1.42 | 0.796 | 1.71 | 0.216 | -0.0528 | 1.33 | 0.123 | 0.0136 | -0.0061
33 | GCGACTGGGGCATCAGCAGGTTACCAAAACTTAA | 1.16 | 0.879 | 0.0539 | -0.286 | 0.238 | 1.19 | 0.0193 | -0.298 | -0.326
34 | TCTTGTAGATTAACAGGAGGTTAAGAAAGATCGA | 0.36 | 0.787 | 0.386 | 0.566 | 1.05 | 1.03 | -0.287 | 0.91 | 0.0136
35 | TCTAGTAGATCAATAGAGGTTAAGAAAGTGCGCT | 1.38 | 0.728 | 0.2 | 0.439 | 1.56 | 2.09 | -0.79 | 1.84 | 0.312
36 | TCTTGTAGATCAAGGGTTAAGAAAGCCGAAGCCT | 0.274 | 0.818 | 0.191 | 0.293 | 1.64 | 0.516 | -0.93 | 0.604 | -0.218
37 | CGAACTAGGTCATGGACAGGACAGTGAATAGTAA | 2.93 | 5.08 | 4.95 | 1.42 | 3.41 | 3.13 | 0.909 | 2.3 | 0.49
38 | GCTGCTAGGCCAACTGATGGTCAGCTAAAGCTCG | 0.279 | 0.0424 | 0.383 | -0.307 | -0.651 | -0.291 | -1.08 | -0.87 | -1.03
39 | TAGCCTAGGTCCGATCGGGCCAGTATACGCTATA | -0.854 | -0.722 | -0.738 | -0.969 | -0.677 | 0.334 | -0.898 | -0.91 | -0.952
40 | TCTCGGAGGACACGGAAGGTCAGAGCTCGACATC | 3.98 | 3.49 | 4.48 | 0.816 | 2.31 | 3.45 | 1.37 | 1.97 | 1.01
41 | CCAGACAGGTGAAAGGTAACTAAGTCTGGTACGC | 0.728 | 1.08 | 0.582 | -0.0522 | 1.99 | 0.784 | -0.203 | 0.397 | -0.529
42 | CCTAGTTGGTCAGGAGGTCACACATCGGATATGA | 4.48 | 4.62 | 4.11 | 0.662 | 4.21 | 3.39 | 2.2 | 3.76 | 2.7
43 | AGAATGCGGTTATTAAGATCAGGGAATTGCGGTC | -0.19 | -0.0734 | 0.152 | -0.072 | -0.0867 | -0.0645 | -0.416 | -0.302 | -0.264
44 | TAGCCTAGGTCATGCGGGCCAGTATCGTGTCGGC | 2.77 | 4.03 | 4.3 | 0.371 | 3.1 | 2.88 | 1.17 | 2.81 | 0.528
45 | TCTGCTAGGTCAGTTGCTCAGCTAACGAGCTGCC | 1.89 | 2.18 | 3.06 | 0.567 | 0.527 | 1.01 | -0.484 | -0.466 | -0.87
46 | TGTCAAAGTTCAAAGGCAACGTAAGTATCCACAC | 3.66 | 5.59 | 5.84 | 4.29 | 5.06 | 2.12 | -0.708 | 4.26 | 4.02
47 | TTACCAAGGTGAGCAGAGGTCGTTGATCCAACTC | 2.31 | 1.68 | 1.26 | -0.0246 | 2.03 | 3.54 | 0.587 | 3.68 | 1.28
48 | TCTTGTAGATAAGCAGGTTAAGAAAGCTGGCCAA | -0.166 | -0.153 | -0.231 | 0.319 | 0.245 | 0.129 | -0.622 | 0.177 | -0.0851
